Rows were chosen to be rich in hits. Some 11% of all compounds tested hit in one or more screens of this group.
Luciferase inh = Photinus pyralis luciferase inhibition. P08659. purified P. pyralis luciferase, luminescence, biochemical. Potency, µM (top dose mostly 115 µM), hits mostly inhibitors. 76,000 tested, 2.5% active; further: nearly all actives have a fitted effect of over 65% in size
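Inhibitors were tested against purified firefly luciferase in a biochemical, low-substrate format (both substrates at 10uM) and luminescence measured with a CCD imager.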
hNpr1 antagonist = blocks ANP-stimulated signaling of human Npr1 receptor. P16066. HEK293 hNpr1 GloSensor cGMP, ANP-stimulated luminescence. Potency, µM (series often up to 46.3 µM), for the others: at the highest dose activity change, negative = inhibition, most hits filed as inhibitors. 76,000 tested, 1.6% active. AID 1347048; calls by dose curve; further: nearly all actives have a fitted effect of over 60% in size
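HEK293 cells stably expressing human Npr1 and cGMP GloSensor pGS-40F, loaded 2 h with 2% GloSensor reagent, given compound 30 min at room temperature. Luminescence read before and 20 min after 0.1 nM hNppA.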
HEK cytotox = cytotoxic compounds in HEK 293 cells. HEK 293 viability, ATP luminescence (CellTiter-Glo), 48-72 h. Potency, µM (doses to about 115 µM), for the others: at the top dose activity change, negative = cytotoxicity, usual class: inhibitors. 94,000 tested, 6.6% active. AID 1345083; further: nearly all actives have a fitted effect of over 60% in size
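Pintool-delivered compounds were incubated with HEK 293 cells (250 cells/well) at 37 degree Celsius for 48 or 72 hr. ATP-dependent luminescence (CellTiter-Glo) then reported remaining viable cells.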
3T3 cytotox = kills NIH 3T3 cells; AID 1345082; 94,000 tested, 4.3% active; NIH 3T3 viability, CellTiter-Glo ATP luminescence, 48-72 h; Potency, µM (highest dose often 96.7 µM), inactives show at the top dose activity change, negative = cytotoxicity, usual class: inhibitors; further: nearly all actives have a fitted effect of over 55% in size
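Luminescent ATP readout (CellTiter-Glo, 10 min RT) after 48 or 72 hr compound exposure of NIH 3T3 cells seeded at 400 cells/well in 1536-well format; quantitative HTS.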
* hit, by the source's call; i = inactive; ? = inconclusive; · = no result shown; [ ] = another dose, or the depositor's remark. Unless noted, the call rests on the fitted dose curve; in most records, active means well fitted curve in the direction sought with a large enough effect; inconclusive means small, poorly fitted or top-dose-only effect, or another doubt; inactive means no such curve, though single readings can be large; an effect the other way counts as inactive or inconclusive. On the % scale 0 is the no-effect control and ±100 the full control effect; potency means the concentration at half of the fitted maximal effect.

SMILES | Luciferase inh | hNpr1 antagonist | HEK cytotox | 3T3 cytotox
COc1ccccc1-n1c(=O)c(C(=O)N2CCN(C(=O)NC3CCCC3)CC2)nc2cccnc21 | · | · | 0.2% | -22.1%
Cc1ccsc1CN1CCOc2cc([S+](=O)([O-])Nc3ccccc3)ccc2C1 | i | ? | 63.1µM* | 44.7µM*
O=C(NC[C@H]1Cn2c(-c3ccc(Cl)cc3)cnc2CO1)Nc1ccccc1 | i | ? | 63.1µM* | ?
COCC(=O)N1CCN(C(=O)c2nc3cccnc3n(C3CC3)c2=O)CC1 | · | · | 0.8% | -21.9%
COc1ccc(-n2nc3n(c2=O)CCN([S+](=O)([O-])c2cccc(OC)c2)C3)cc1 | · | · | -7.1% | -8.0%
COc1cccc(CNC(=O)c2ccc3nnc(-c4ccc([S+](C)(=O)[O-])cc4)n3c2)c1 | · | · | -10.7% | -10.1%
CN1C(=O)Cc2cc(C(=O)NC3CCCCC3)ccc21 | i | -0.6% | -22.5% | -14.3%
COc1ccc(C(=O)Nc2ccc(-c3noc([C@@H]4CCCN4Cc4ccncc4)n3)cn2)cc1 | ? | 12.6µM* | ? | ?
COCCNC(=O)c1nc(-c2c(C)cccc2C)c2ccccn12 | i | -0.6%[70.6 µM] | 35.5µM* | ?
C=CCNC(=O)[C@@H]1Cc2cn(Cc3cc(C)on3)c3cccc(c23)[C@H](CC(C)C)N1 | i | 0.8%[70.6 µM] | 70.8µM* | 79.4µM*
c1cnc2nc(C3CCN(CC4CCCCC4)C3)[nH]c2c1 (stereo not drawn) | 20µM* | 6.4%[70.6 µM] | ? | -21.7%[138 µM]
COc1ccc2c(c1)O[C@H]1[C@H](CO)CN([S+](=O)([O-])c3cccs3)[C@@H]21 | · | · | 50.1µM* | ?
CCC(CC)NC(=O)C1CCN(C(=O)c2ncn3c2COC(c2ccc(F)cc2)C3)CC1 (stereo not drawn) | ? | 4.7% | -13.7% | i
FC(F)(F)c1cccc(C2=NOC3(CCCN(Cc4cccs4)C3)C2)c1 (stereo not drawn) | i | -9.4% | ? | 35.5µM*
COCCn1c(C)cnc1CC1CCCN(C(=O)C2(c3ccc(OC)cc3)CC2)C1 (stereo not drawn) | i | -4.6% | -3.0% | -6.3%
O=C(NCc1nnc2c(-c3nc(C4CC4)no3)cccn12)c1ccc(F)cc1 | i | -1.4% | ? | -24.6%
CC1Oc2ccc(NC(=O)Cc3ccccc3)cc2CN(Cc2ccc(F)cc2)C1=O (stereo not drawn) | i | ? | 44.7µM* | ?
O=C(NC1CCCCCC1)c1nc2sccn2c1-c1ccc(C(F)(F)F)cc1 | · | · | 39.8µM* | 25.1µM*
Cn1nc(CN2CCOCC2)c2c1CCN(C(=O)Nc1ccccc1)C2 | · | · | 4.2% | -18.7%
CCN1CCCC1CNC(=O)CCc1ccc2c(c1)CN(C(=O)NC(C)C)CCO2 (stereo not drawn) | · | · | -6.4% | -8.8%
COc1ncccc1CNC[C@H]1Cn2c(-c3ccc(Cl)cc3)cnc2CO1 | i | -24.4%[70.6 µM] | ? | 89.1µM*
CC(C)CNC(=O)c1cc(C2CC2)nc2c1c(C1CCCN1)nn2-c1ccccc1 (stereo not drawn) | · | · | 22.4µM* | 17.8µM*
O=C(Nc1cnc(-c2cccc(Cl)c2)nc1)c1nccc2ccccc12 | i | -15.0% | ? | ?
N#Cc1cccc(CN2CCOC[C@H]2c2ncc(-c3ccc(C(F)(F)F)cc3)[nH]2)c1 | i | ? | 89.1µM* | ?
Cc1ccccc1C(=O)NCCNC(=O)c1cccc(-c2ncccc2C#N)c1 | · | · | 2.1% | -13.9%
SMILES | Luciferase inh | hNpr1 antagonist | HEK cytotox | 3T3 cytotox
O=C(O)Cn1ccc2cc(OCC3CCN(C(=O)OC4CCCC4)CC3)cnc21 | ? | -2.1%[70.6 µM] | i | 31.6µM*
O=C(c1ccccc1F)N1CCc2nc(-c3ccccc3)nc(-c3ccc(Cl)cc3)c2C1 | i | 0.6% | ? | ?
c1ccc(CCCN2Cc3[nH]cnc3C[C@H]2c2nc(-c3cnccn3)no2)cc1 | i | 0.7%[70.6 µM] | -8.6%[172 µM] | -33.3%[174 µM]
COc1ccccc1-c1ccc(CN2CCC(N[S+](=O)([O-])c3ccccc3)C2)cc1 (stereo not drawn) | · | · | 35.5µM* | 31.6µM*
O=C1Cc2c(-c3ccccc3)n[nH]c2CN1CCc1ccncc1 | i | -2.0%[70.6 µM] | 2.8%[172 µM] | ?
CCCCn1c(=O)c(C(=O)N2CCN(C(=O)C(C)(C)C)CC2)nc2cccnc21 | · | · | 0.5% | -21.9%
O=C(Nc1ccncn1)[C@@H]1C[C@@H](c2ccc(F)cc2)N(CCOc2ccccc2)C1 | i | ? | ? | ?
Fc1ccccc1-c1nnc([C@H]2CCN(C3CCOCC3)C2)o1 | 70.8µM* | -1.1%[70.6 µM] | i | 1.1%[138 µM]
COc1cccc(CCC(=O)N2CCC(Cc3nc(-c4ccccc4)no3)CC2)c1 | i | ? | ? | ?
Cc1cc(Cn2cc3c4c(cccc42)[C@H](CC(C)C)N[C@H](C(=O)NC2CCCC2)C3)no1 | i | -0.7%[70.6 µM] | 39.8µM* | 31.6µM*
COc1ccc(Cl)cc1-c1ccc2c(c1)C(=O)N1CC[C@H](NC(=O)c3cccs3)C[C@H]1C(=O)N2 | i | -24.9% | 31.6µM* | ?
CCC(C)NC(=O)C1CCCN1C(=O)c1cccc(-c2cccnc2)c1 (stereo not drawn) | · | · | -0.7% | -5.9%

Source: PubChem BioAssay (National Center for Advancing Translational Sciences (NCATS))
